In the library only some 2.2% were active in any assay of this set; here they are far more common.
aSyn 5UTR inh = 5' untranslated region of α-synuclein, MLPCN primary screen; inhibition, % (tested at 7.5 µM); hit rate 0.82% among 300,000; AID 1813; alpha-synuclein 5'UTR reporter, inhibitor activity; in the data active = inhibition above about 60%;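 also: H4 neuroglioblastoma cells stably carrying SNCA 5'UTR luciferase fusion; 0% = DMSO wells and 100% = positive control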
BaF3 parental = parental Ba/F3 viability inhibition as JAK2V617F counter-screen; CellTiter-Glo ATP luminescence; inhibition, % at 5.6 µM; hit rate 1.1% among 220,000; AID 1486;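 active = inhibition above a per-campaign cutoff, the mean inhibition of all tested compounds plus 3 SD, cut at about 27% in these data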;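 also: 0% = DMSO wells and 100% = JAK Inhibitor I control wells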
IEC-6 tox-1 = counter-screen for KLF5 inhibitors: cytotoxicity in IEC-6 cells; inhibition, % at 5 µM; hit rate 0.78% among 290,000; IEC-6 cytotoxicity, luminescence viability; in the data active = inhibition above about 22%;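 also: 0% = plate median of test compound wells and 100% = cytotoxic reference compound wells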
Ba/F3 V617F tox = reduce viability of Ba/F3 cells dependent on JAK2V617F. Ba/F3 EpoR-JAK2V617F viability, ATP luminescence. hit rate 1.1% among 220,000. inhibition, % at 5.6 µM. AID 1446;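 active = inhibition above the campaign mean plus 3 SD over all tested compounds, cut at about 24% in these data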;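 also: cytokine-independent growth of Ba/F3 cells driven by EpoR plus mutant JAK2; 0% = DMSO-treated cells and 100% = JAK inhibitor I control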
KLF5 inh = kruppel-like factor 5 inhibition; DLD-1 KLF5 promoter-luciferase reporter, luminescence; inhibition, % at 5 µM; hit rate 0.23% among 290,000; AID 1700;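 active = inhibition above a per-plate limit of that plate's mean compound inhibition plus 3 SD, cut at about 60% in these data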;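 also: 0% = DMSO wells and 100% = LY294002 at 200 µM; higher means less KLF5 promoter-driven luciferase light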
APP transl inh = APP translation inhibition; inhibition, % at 2 µM; SH-SY5Y APP 5'UTR-luciferase reporter, luminescence; hit rate 0.82% among 190,000; AID 1285;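 active = inhibition above a set limit, derived from the sample mean plus 3 SD, cut at about 45% in these data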
KLF5 confirm = KLF5 inhibition, confirmation assay; shares compounds with KLF5 inh; DLD-1 KLF5 promoter firefly luciferase reporter, luminescence; inhibition, % at 4 µM; hit rate 79% among 610; AID 1834;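 active = inhibition above a set limit taken from the earlier primary screen, cut at about 63% in these data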;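 also: 0% = DMSO wells and 100% = LY294002 at 200 µM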
IEC-6 tox-2 = rat IEC-6 cytotoxicity, KLF5 inhibitor counter-screen; shares compounds with KLF5 inh; IEC-6 rat intestinal cells, viability luminescence; inhibition, % at 4 µM; hit rate 56% among 610; AID 1905; in the data active = inhibition above about 23%;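 also: cells exposed to compounds for 48 hours before viability read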
* hit, by the source's call; . = not tested or not shown.

SMILES	aSyn 5UTR inh	BaF3 parental	IEC-6 tox-1	Ba/F3 V617F tox	KLF5 inh	APP transl inh	KLF5 confirm	IEC-6 tox-2
COc1cc(CNc2ccc(S(N)(=O)=O)cc2)ccc1OCC(=O)NC1CCCCC1	-8	4	-8	2	75*	13	-12	8
O=C(Nc1cc(Cl)ccc1C(=O)O)c1ccc(CN2C(=O)c3ccccc3C2=O)cc1	1	.	4	.	-14	.	.	.
COc1ccccc1N1CCN(c2nc(C)nc3c2oc2ccccc23)CC1	90*	71*	80*	65*	67*	93*	79*	64*
O=C(c1cc([N+](=O)[O-])ccc1N1CCOCC1)N1CCOCC1	-12	5	2	3	-18	-3	.	.
COc1ccccc1C1c2ccc3ccccc3c2Oc2ncn(CCN(C)C)c(=N)c21 (centres undefined)	-11	.	15	.	-14	.	.	.
O=C1CCCc2nc3c(cc21)C(O)Oc1ccccc1-3 (centres undefined)	-31	-2	2	-2	110*	-10	-4	5
Fc1ccc(Nc2nc(N3CCOCC3)nc(N3CCOCC3)n2)cc1	8	.	2	.	-4	.	.	.
CCOC(=O)c1sc(NC(=O)c2ccc3ncsc3c2)nc1C	-89	-2	-3	-4	94*	-83	75*	3
CCOc1ccc(NC(=O)Nc2cccc(C(=O)O)c2)cc1	108*	9	-1	6	94*	70*	101*	16
COc1cc2nc(SCc3ccc(F)cc3)n(Cc3cccs3)c(=N)c2cc1OC	2	9	-3	-1	3	12	.	.
CN(C)S(=O)(=O)c1ccc(C(=O)Nc2nnc(-c3cccs3)o2)cc1	13	0	15	4	7	-3	.	.
COc1ccc(-c2nsc3c(N4CCCCC4C)ncnc23)cc1 (centres undefined)	90*	6	-2	-1	76*	34	92*	3
CC(=O)Nc1ccc(C(=O)Nc2nc(-c3ccccn3)cs2)cc1	-46	11	4	2	-30	-1	.	.
Cc1cccc(NC(=S)N(CCN(C)C)Cc2cc3cccc(C)c3[nH]c2=O)c1	2	2	-1	-4	-25	11	.	.
CCOC(=O)C1(CC2CC2)CCN(Cc2cc(Cl)c(O)c(OC)c2)CC1	-1	3	-2	1	-27	-6	.	.
Cc1ccccc1CNC(=O)C(=O)NCC1OCCCN1S(=O)(=O)c1cccs1 (centres undefined)	16	.	4	.	-12	.	.	.
CC(=O)N1CCc2c(sc3c2c(=O)n(-c2ccccc2)c(=O)n3CC(=O)NCC2CCCO2)C1 (centres undefined)	5	.	-6	.	-34	.	.	.
CC(=NC1CC1)c1c(-c2ccccc2)[nH]n(-c2nc3ccccc3s2)c1=O	-33	5	-2	0	-47	-6	.	.
Cc1ccccc1OCC(=O)Nc1cccc(C(=O)O)c1	105*	3	-2	-1	95*	68*	96*	4
O=C(CN1C(=O)NC2(CCCC2)C1=O)Nc1ccccc1F	-12	4	5	2	109*	0	1	-7
Cc1ccc(S(=O)(=O)Nc2cc(Cl)c(O)c3ncccc23)cc1	77*	.	6	.	68*	.	79*	7
COc1ccc(OC)c2[nH]c(C(=O)N/N=C/c3ccccc3O)cc12	4	.	12	.	96*	.	90*	-4
CN(C)c1ccc(/C=C/c2nc3ccccc3c(=O)[nH]2)cc1	87*	.	20	.	99*	.	94*	2
O=C(Nc1ccc(NC(=O)N2CCN(c3ccccc3O)CC2)cc1)N1CCN(c2ccccc2O)CC1	27	.	1	.	-16	.	.	.
COc1ccc(OC)c(N/C=C/C(=O)c2ccccc2)c1	83*	.	4	.	70*	.	76*	2
O=C(c1cc(-c2ccccc2Cl)on1)N1CCCC1	24	.	3	.	74*	.	65*	-8
O=C(/C=C/c1ccccc1)Nc1cccc(C(=O)O)c1	95*	10	4	-2	102*	64*	101*	1
COc1ccc(Cc2nnc(N/N=C/c3ccc(O)cc3)[nH]c2=O)cc1OC	82*	4	-3	-5	65*	86*	106*	12
Cc1nc(SCC(=O)Nc2nc3ccccc3s2)c(C#N)c(C)c1C	100*	9	5	1	96*	64*	108*	27*

Source: PubChem BioAssay
